From the supplement of paper PMC7411054
Where a name gives a salt, the structure may show the parent alone.

How the values were obtained:
Assay in all cases: phenotypically active (imaging signature differs from DMSO and reproducible) at any of 0.3-9 uM (binary (1 = active, 0 = inactive)); higher = active
Details in all cases: treatment time: 24 h
A549-ACTB-RAB5A = system: A549-ACTB-RAB5A
Summary of the method: (§1)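 After 24 h at 0.3, 1, 3 or 9 µM, with four wells per treatment, fifteen gene-edited A549, HepG2 and WPMY1 reporter lines carrying BFP, GFP and RFP/FusionRed were imaged live. Each well's live-cell features were expressed relative to solvent control wells. Deviation required ≥3 of 4 wells past the 95th percentile of control Euclidean distances, and reproducibility a median replicate Pearson correlation over the 95th percentile of non-replicates. Phenotypic activity rested on both.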

A549-CANX-COX4 = system: A549-CANX-COX4
Summary of the method: as §1

A549-GM130-SQSTM1 = system: A549-GM130-SQSTM1
Summary of the method: as §1

A549-TP53BP1-CLTA = system: A549-TP53BP1-CLTA
Summary of the method: as §1

A549-TUBA1B-RELA = system: A549-TUBA1B-RELA
Summary of the method: as §1

HepG2-ACTB-RAB5A = system: HepG2-ACTB-RAB5A
Summary of the method: as §1

HepG2-CANX-COX4 = system: HepG2-CANX-COX4
Summary of the method: as §1

HepG2-GM130-SQSTM1 = system: HepG2-GM130-SQSTM1
Summary of the method: as §1

HepG2-TP53BP1-CLTA = system: HepG2-TP53BP1-CLTA
Summary of the method: as §1

HepG2-TUBA1B-RELA = system: HepG2-TUBA1B-RELA
Summary of the method: as §1

WPMY1-ACTB-RAB5A = system: WPMY1-ACTB-RAB5A
Summary of the method: as §1

WPMY1-CANX-COX4 = system: WPMY1-CANX-COX4
Summary of the method: as §1

WPMY1-GM130-SQSTM1 = system: WPMY1-GM130-SQSTM1
Summary of the method: as §1

WPMY1-TP53BP1-CLTA = system: WPMY1-TP53BP1-CLTA
Summary of the method: as §1

WPMY1-TUBA1B-RELA = system: WPMY1-TUBA1B-RELA
Summary of the method: as §1

Measured: phenotypically active

Fc1ccc(-c2c3cccc(C(F)(F)F)c3nn2Cc2ccc(F)cc2Cl)cc1
inactive: A549-ACTB-RAB5A 0 | A549-CANX-COX4 0 | A549-GM130-SQSTM1 0 | A549-TP53BP1-CLTA 0 | A549-TUBA1B-RELA 0 | HepG2-ACTB-RAB5A 0 | HepG2-CANX-COX4 0 | HepG2-GM130-SQSTM1 0 | HepG2-TP53BP1-CLTA 0 | HepG2-TUBA1B-RELA 0 | WPMY1-ACTB-RAB5A 0 | WPMY1-CANX-COX4 0 | WPMY1-GM130-SQSTM1 0 | WPMY1-TP53BP1-CLTA 0 | WPMY1-TUBA1B-RELA 0

C[C@]1(OC(=O)/C=C/c2ccccc2)C[C@@H](O)[C@]2(O)C=CO[C@@H](O[C@@H]3O[C@H](CO)[C@@H](O)[C@H](O)[C@H]3O)[C@@H]21 [Harpagoside]
inactive: A549-ACTB-RAB5A 0 | A549-CANX-COX4 0 | A549-GM130-SQSTM1 0 | A549-TP53BP1-CLTA 0 | A549-TUBA1B-RELA 0 | HepG2-ACTB-RAB5A 0 | HepG2-CANX-COX4 0 | HepG2-GM130-SQSTM1 0 | HepG2-TP53BP1-CLTA 0 | HepG2-TUBA1B-RELA 0 | WPMY1-ACTB-RAB5A 0 | WPMY1-CANX-COX4 0 | WPMY1-GM130-SQSTM1 0 | WPMY1-TP53BP1-CLTA 0 | WPMY1-TUBA1B-RELA 0

COc1ccc(C(C)=O)c(O)c1 [2'-Hydroxy-4'-Methoxyacetophenone]
inactive: A549-ACTB-RAB5A 0 | A549-CANX-COX4 0 | A549-GM130-SQSTM1 0 | A549-TP53BP1-CLTA 0 | A549-TUBA1B-RELA 0 | HepG2-ACTB-RAB5A 0 | HepG2-CANX-COX4 0 | HepG2-GM130-SQSTM1 0 | HepG2-TP53BP1-CLTA 0 | HepG2-TUBA1B-RELA 0 | WPMY1-ACTB-RAB5A 0 | WPMY1-CANX-COX4 0 | WPMY1-GM130-SQSTM1 0 | WPMY1-TP53BP1-CLTA 0 | WPMY1-TUBA1B-RELA 0

CC(C)(C(=O)O)c1ccc(C(O)CCCN2CCC(C(O)(c3ccccc3)c3ccccc3)CC2)cc1 (stereo not given) [fexofenadine]
inactive: A549-ACTB-RAB5A 0 | A549-CANX-COX4 0 | A549-GM130-SQSTM1 0 | A549-TP53BP1-CLTA 0 | A549-TUBA1B-RELA 0 | HepG2-ACTB-RAB5A 0 | HepG2-CANX-COX4 0 | HepG2-GM130-SQSTM1 0 | HepG2-TP53BP1-CLTA 0 | HepG2-TUBA1B-RELA 0 | WPMY1-ACTB-RAB5A 0 | WPMY1-CANX-COX4 0 | WPMY1-GM130-SQSTM1 0 | WPMY1-TP53BP1-CLTA 0 | WPMY1-TUBA1B-RELA 0

CCCN(CCC)CCc1cccc2c1CC(=O)N2 [ropinirole]
inactive: A549-ACTB-RAB5A 0 | A549-CANX-COX4 0 | A549-GM130-SQSTM1 0 | A549-TP53BP1-CLTA 0 | A549-TUBA1B-RELA 0 | HepG2-ACTB-RAB5A 0 | HepG2-CANX-COX4 0 | HepG2-GM130-SQSTM1 0 | HepG2-TP53BP1-CLTA 0 | HepG2-TUBA1B-RELA 0 | WPMY1-ACTB-RAB5A 0 | WPMY1-CANX-COX4 0 | WPMY1-GM130-SQSTM1 0 | WPMY1-TP53BP1-CLTA 0 | WPMY1-TUBA1B-RELA 0

O=C(O)[C@H](O)[C@@H](O)[C@H](O[C@@H]1O[C@H](CO)[C@H](O)[C@H](O)[C@H]1O)[C@H](O)CO [Lactobionic acid]
inactive: A549-ACTB-RAB5A 0 | A549-CANX-COX4 0 | A549-GM130-SQSTM1 0 | A549-TP53BP1-CLTA 0 | A549-TUBA1B-RELA 0 | HepG2-ACTB-RAB5A 0 | HepG2-CANX-COX4 0 | HepG2-GM130-SQSTM1 0 | HepG2-TP53BP1-CLTA 0 | HepG2-TUBA1B-RELA 0 | WPMY1-ACTB-RAB5A 0 | WPMY1-CANX-COX4 0 | WPMY1-GM130-SQSTM1 0 | WPMY1-TP53BP1-CLTA 0 | WPMY1-TUBA1B-RELA 0

COC(=O)[C@H]1[C@H]2C[C@H]3c4[nH]c5ccccc5c4CCN3C[C@@H]2CC[C@@H]1O [Corynanthine hydrochloride]
inactive: A549-ACTB-RAB5A 0 | A549-CANX-COX4 0 | A549-GM130-SQSTM1 0 | A549-TP53BP1-CLTA 0 | A549-TUBA1B-RELA 0 | HepG2-ACTB-RAB5A 0 | HepG2-CANX-COX4 0 | HepG2-GM130-SQSTM1 0 | HepG2-TP53BP1-CLTA 0 | HepG2-TUBA1B-RELA 0 | WPMY1-ACTB-RAB5A 0 | WPMY1-CANX-COX4 0 | WPMY1-GM130-SQSTM1 0 | WPMY1-TP53BP1-CLTA 0 | WPMY1-TUBA1B-RELA 0

COc1ccc2c(c1OC)C(=O)O[C@@H]2[C@H]1c2c(cc3c(c2OC)OCO3)CCN1C [Noscapine hydrochloride]
inactive: A549-ACTB-RAB5A 0 | A549-CANX-COX4 0 | A549-GM130-SQSTM1 0 | A549-TP53BP1-CLTA 0 | A549-TUBA1B-RELA 0 | HepG2-ACTB-RAB5A 0 | HepG2-CANX-COX4 0 | HepG2-GM130-SQSTM1 0 | HepG2-TP53BP1-CLTA 0 | HepG2-TUBA1B-RELA 0 | WPMY1-ACTB-RAB5A 0 | WPMY1-CANX-COX4 0 | WPMY1-GM130-SQSTM1 0 | WPMY1-TP53BP1-CLTA 0 | WPMY1-TUBA1B-RELA 0

N=C(N)Nc1nc(CSCCC(=N)NS(N)(=O)=O)cs1 [famotidine]
inactive: A549-ACTB-RAB5A 0 | A549-CANX-COX4 0 | A549-GM130-SQSTM1 0 | A549-TP53BP1-CLTA 0 | A549-TUBA1B-RELA 0 | HepG2-ACTB-RAB5A 0 | HepG2-CANX-COX4 0 | HepG2-GM130-SQSTM1 0 | HepG2-TP53BP1-CLTA 0 | HepG2-TUBA1B-RELA 0 | WPMY1-ACTB-RAB5A 0 | WPMY1-CANX-COX4 0 | WPMY1-GM130-SQSTM1 0 | WPMY1-TP53BP1-CLTA 0 | WPMY1-TUBA1B-RELA 0

CC(C)[C@H]1CC[C@H](C(=O)N[C@H](Cc2ccccc2)C(=O)O)CC1 [nateglinide]
inactive: A549-ACTB-RAB5A 0 | A549-CANX-COX4 0 | A549-GM130-SQSTM1 0 | A549-TP53BP1-CLTA 0 | A549-TUBA1B-RELA 0 | HepG2-ACTB-RAB5A 0 | HepG2-CANX-COX4 0 | HepG2-GM130-SQSTM1 0 | HepG2-TP53BP1-CLTA 0 | HepG2-TUBA1B-RELA 0 | WPMY1-ACTB-RAB5A 0 | WPMY1-CANX-COX4 0 | WPMY1-GM130-SQSTM1 0 | WPMY1-TP53BP1-CLTA 0 | WPMY1-TUBA1B-RELA 0

CC(C)(C)NC[C@H](O)COc1nsnc1N1CCOCC1 [timolol]
inactive: A549-ACTB-RAB5A 0 | A549-CANX-COX4 0 | A549-GM130-SQSTM1 0 | A549-TP53BP1-CLTA 0 | A549-TUBA1B-RELA 0 | HepG2-ACTB-RAB5A 0 | HepG2-CANX-COX4 0 | HepG2-GM130-SQSTM1 0 | HepG2-TP53BP1-CLTA 0 | HepG2-TUBA1B-RELA 0 | WPMY1-ACTB-RAB5A 0 | WPMY1-CANX-COX4 0 | WPMY1-GM130-SQSTM1 0 | WPMY1-TP53BP1-CLTA 0 | WPMY1-TUBA1B-RELA 0
